PubChem BioAssay (Tox21)
Results filed as inconclusive are left out. Active and inactive are the calls of the source. Unless noted, the call rests on the fitted dose curve.

Experiments:
[1] = Nuclear factor erythroid 2-related factor 2/antioxidant responsive element (Nrf2/ARE) small molecule agonists: qHTS cell viability counter screen in human keratinocytes (AID 1919968; active means well fitted curve in the direction sought with a large enough effect in the repeat runs; an effect the other way counts as inactive or inconclusive; further: nearly all actives have a fitted effect of over 55% in size)
In short: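 KeratinoSens cells (HaCaT keratinocytes stably carrying an ARE-luciferase reporter) were seeded at 1,500 cells/well and rested 5 h at 37 C/5% CO2. They were then exposed to compounds in DMSO for 23 h. Viability was read by CellTiter-Fluor fluorescence after 1 h.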

[2] = Nuclear factor erythroid 2-related factor 2/antioxidant responsive element (Nrf2/ARE) small molecule agonists: luciferase reporter gene qHTS assay in human keratinocytes (AID 1919969); further: nearly all actives have a fitted effect of over 35% in size
[3] = target: Gonadotropin-releasing hormone receptor (Homo sapiens) (UniProt P30968); test: Human gonadotropin-releasing hormone receptor (GnRHR) small molecule agonists, calcium flux assay in GnRHR-HEK293 cells (AID 1920063); further: nearly all actives have a fitted effect of over 35% in size; further: potency means the concentration at half of the fitted maximal effect
Chain of Gonadotropin-releasing hormone receptor (Homo sapiens) (P30968 whole entry, looked up): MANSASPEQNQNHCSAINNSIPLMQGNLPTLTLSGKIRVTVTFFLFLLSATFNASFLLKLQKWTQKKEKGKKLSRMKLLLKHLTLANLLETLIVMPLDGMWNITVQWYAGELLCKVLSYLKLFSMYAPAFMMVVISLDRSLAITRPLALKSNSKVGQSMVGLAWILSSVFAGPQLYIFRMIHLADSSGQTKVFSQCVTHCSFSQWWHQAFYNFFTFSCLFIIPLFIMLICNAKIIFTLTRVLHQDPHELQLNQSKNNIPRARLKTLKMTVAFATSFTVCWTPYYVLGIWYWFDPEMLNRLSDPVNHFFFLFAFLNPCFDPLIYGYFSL
In short: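 HEK293 cells stably expressing human GnRHR were plated 18 h at 37 °C, loaded with calcium dye 1 h at 37 °C, then given compound in agonist mode; fluorescence (Ex/Em 480/540) read kinetically for 3 min at 1 s intervals.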

[4] = target: KiSS-1 receptor (Homo sapiens) (UniProt Q969F8); test: Human kisspeptin (KISS1R) small molecule agonists, calcium flux assay in KISS1R-HEK293 cells (AID 1920064; active means well fitted curve in the direction sought with a large enough effect in the repeat runs; an effect the other way counts as inactive or inconclusive)
Chain of KiSS-1 receptor (Homo sapiens) (Q969F8 whole entry, looked up): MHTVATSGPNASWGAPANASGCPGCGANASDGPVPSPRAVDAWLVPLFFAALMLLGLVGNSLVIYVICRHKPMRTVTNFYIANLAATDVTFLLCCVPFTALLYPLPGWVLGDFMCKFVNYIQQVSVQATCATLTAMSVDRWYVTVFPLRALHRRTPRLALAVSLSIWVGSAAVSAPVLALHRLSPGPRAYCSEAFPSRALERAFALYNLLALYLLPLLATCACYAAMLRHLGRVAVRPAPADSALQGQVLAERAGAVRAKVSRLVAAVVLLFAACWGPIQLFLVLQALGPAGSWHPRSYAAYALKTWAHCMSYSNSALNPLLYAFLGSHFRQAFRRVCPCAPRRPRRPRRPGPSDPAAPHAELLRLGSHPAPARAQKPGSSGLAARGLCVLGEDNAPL
In short: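 HEK293 cells stably expressing human KISS1R were plated 18 h at 37 °C, loaded with calcium dye for 1 h at 37 °C, then given compound by pin tool. Fluorescence (Ex/Em 480/540) was read kinetically for 3 min.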

[5] = G protein-coupled receptor (GPCR) small molecule agonists, calcium flux assay: HEK293 wild type cell line counter screen (AID 1920065)
In short: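 Cells were plated and cultured 18 h at 37 C/5% CO2, then loaded with calcium dye for 1 h at 37 C. Compounds in DMSO were pin-transferred in agonist mode, and fluorescence (Ex/Em 480/540) was read kinetically for 3 min at 1 s intervals.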

[6] = p53 small molecule agonists, cell-based qHTS assay with human liver microsomes (AID 1963577);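 further: p53 response element beta-lactamase reporter cells with liver microsomes plus NADPH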
In short: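 With metabolic activation: human liver microsomes (0.5 mg/mL final) plus NADPH (0.5 mg/mL final) added alongside compounds to p53RE-bla cells; 16 h 37 C exposure; beta-lactamase read by LiveBLAzer fluorescence.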

[7] = p53 small molecule agonists, cell-based qHTS assay with rat liver microsomes (AID 1963578)
In short: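 Metabolic activation by rat liver microsomes and NADPH, each 0.5 mg/mL final, added right after compounds to p53RE-bla reporter cells (4,000/well, plated 5 h earlier). 16 h at 37 C, then LiveBLAzer substrate for 2 h at room temperature in the dark; fluorescence read-out.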

[8] = p53 small molecule agonists, cell-based qHTS assay with human liver microsomes: qHTS cell viability counter screen (AID 1963579); further: nearly all actives have a fitted effect of over 45% in size
In short: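 Metabolic activation used human liver microsomes and NADPH, both 0.5 mg/mL final, over 16 hours at 37 C on p53RE-bla cells (4,000/well). Cytotoxicity measured by CellTiter-Glo luminescence, 30 min at room temperature.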

[9] = p53 small molecule agonists, cell-based qHTS assay with rat liver microsomes: qHTS cell viability counter screen (AID 1963580); further: nearly all actives have a fitted effect of over 45% in size
In short: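 HCT-116 p53RE-bla, 4,000 cells/well, 5 h pre-incubation; cpd + rat liver microsomes 0.5 mg/mL + NADPH 0.5 mg/mL (final); 16 h, 37 C; CellTiter-Glo, 30 min RT; luminescence.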

[10] = p53 small molecule agonists, cell-based qHTS assay: qHTS cell viability counter screen (AID 1963581); further: nearly all actives have a fitted effect of over 45% in size
In short: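 p53RE-bla HCT-116 cells were exposed to compounds for 16 h at 37 C; after the beta-lactamase FRET read in the same wells, CellTiter-Glo was added and luminescence (intracellular ATP) read after 30 min at room temperature.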

[11] = p53 small molecule agonists, cell-based qHTS assay (AID 1963582; active means well fitted activation curve with a large enough effect in the signal ratio in the repeat runs, not every such curve was filed as active; the % refers to the signal ratio)
In short: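 p53RE-bla beta-lactamase reporter cells rested 5 h at 37 C/5% CO2, then received compounds in DMSO by pin transfer and were incubated 16 h at 37 C. LiveBLAzer B/G FRET substrate was loaded for 2 h at room temperature before fluorescence reading.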

[12] = target: Muscarinic acetylcholine receptor M1 (Homo sapiens) (UniProt P11229); test: Cholinergic receptor muscarinic 1 (CHRM1) small molecule antagonists, cell-based qHTS assay (AID 1963588); further: nearly all actives have a fitted effect of over 40% in size
Chain of Muscarinic acetylcholine receptor M1 (Homo sapiens) (P11229 whole entry, looked up): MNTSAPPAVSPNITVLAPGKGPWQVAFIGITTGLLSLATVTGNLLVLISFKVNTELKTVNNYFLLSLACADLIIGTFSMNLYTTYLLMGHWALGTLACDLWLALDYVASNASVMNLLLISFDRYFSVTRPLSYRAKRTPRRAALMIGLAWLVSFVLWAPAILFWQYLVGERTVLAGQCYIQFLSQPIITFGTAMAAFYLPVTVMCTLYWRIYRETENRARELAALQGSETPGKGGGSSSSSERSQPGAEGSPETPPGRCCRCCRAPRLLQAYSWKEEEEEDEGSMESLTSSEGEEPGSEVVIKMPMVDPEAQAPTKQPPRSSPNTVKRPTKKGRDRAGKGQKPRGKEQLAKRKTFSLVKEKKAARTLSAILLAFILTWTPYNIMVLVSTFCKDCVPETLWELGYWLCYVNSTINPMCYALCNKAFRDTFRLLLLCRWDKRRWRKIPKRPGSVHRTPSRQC
In short: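 CHRM1-CHO calcium-flux assay, antagonist mode. Cells were seeded 18 h, dye-loaded 1 h at 37 C and given compound for 5 min at RT, then acetylcholine was added at 50nM. FDSS fluorescence was read 3 min; 15 concentrations, three runs.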

[13] = target: Muscarinic acetylcholine receptor M1 (Homo sapiens) (UniProt P11229); test: Cholinergic receptor muscarinic 1 (CHRM1) small molecule agonists, cell-based qHTS assay (AID 1963589); further: nearly all actives have a fitted effect of over 35% in size
In short: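 CHO cells stably expressing human CHRM1, seeded 18 h at 37 C/5% CO2, dye-loaded 1 h at 37 C, then given compound in agonist mode; intracellular calcium fluorescence read kinetically at 1 s intervals. Fifteen concentrations, three independent runs.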

[14] = cAMP Responsive Elements (CRE) small molecule agonists, cell-based qHTS assay (AID 1963590)
In short: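 CRE-bla HEK 293T cells in DMEM with 10% dialyzed FBS, NEAA, pyruvate and 25 mM HEPES were plated 18 h at 37 C/5% CO2, then exposed to compounds in DMSO for 3 h before LiveBLAzer B/G FRET substrate addition.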

[15] = cAMP Responsive Elements (CRE) small molecule antagonists, cell-based qHTS assay (AID 1963591; active means well fitted inhibition curve with a large enough effect in the signal ratio in the repeat runs, not every such curve was filed as active; the % refers to the signal ratio)
In short: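 CRE-bla HEK293T cells were plated 18 h at 37 °C/5% CO2, pinned with compound in DMSO, then stimulated with NKH477 at 0.25 uM final for 3 h. LiveBLAzer B/G FRET substrate was added and plates incubated 2 h at room temperature.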

[16] = target: Beta-2 adrenergic receptor (Homo sapiens) (UniProt P07550); test: Adrenergic beta2 receptor (ADRB2) small molecule antagonists, cell-based qHTS assay (AID 1963592); further: series mostly up to about 92 µM; nearly all actives have a fitted effect of over 50% in size
Chain of Beta-2 adrenergic receptor (Homo sapiens) (P07550 whole entry, looked up): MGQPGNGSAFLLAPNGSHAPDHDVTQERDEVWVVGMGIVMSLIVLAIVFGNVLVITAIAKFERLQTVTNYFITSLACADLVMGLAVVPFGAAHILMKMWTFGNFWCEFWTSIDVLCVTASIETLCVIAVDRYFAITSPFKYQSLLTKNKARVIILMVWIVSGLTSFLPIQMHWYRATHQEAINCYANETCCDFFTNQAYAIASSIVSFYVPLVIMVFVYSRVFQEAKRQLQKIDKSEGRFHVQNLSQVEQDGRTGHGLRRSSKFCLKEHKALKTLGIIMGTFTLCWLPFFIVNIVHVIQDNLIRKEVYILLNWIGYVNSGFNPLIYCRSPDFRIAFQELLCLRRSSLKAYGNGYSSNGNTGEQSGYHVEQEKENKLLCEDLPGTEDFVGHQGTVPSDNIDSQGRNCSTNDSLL
In short: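 Cells (CHO, stable ADRB2 overexpression) incubated 18-20hr at 37C; compounds added from DMSO; agonist mix (1nM isoproterenol, 100uM IBMX, 25uM Ro-20-1724) added; 0.5hr RT; d2-cAMP and anti-cAMP-cryptate added; 1hr RT; 665/615 nm read.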

[17] = target: D(2) dopamine receptor (Homo sapiens) (UniProt P14416); test: Dopamine D2 receptor (DRD2) small molecule agonists, cell-based qHTS assay (AID 1963594); further: nearly all actives have a fitted effect of over 35% in size
Chain of D(2) dopamine receptor (Homo sapiens) (P14416 whole entry, looked up): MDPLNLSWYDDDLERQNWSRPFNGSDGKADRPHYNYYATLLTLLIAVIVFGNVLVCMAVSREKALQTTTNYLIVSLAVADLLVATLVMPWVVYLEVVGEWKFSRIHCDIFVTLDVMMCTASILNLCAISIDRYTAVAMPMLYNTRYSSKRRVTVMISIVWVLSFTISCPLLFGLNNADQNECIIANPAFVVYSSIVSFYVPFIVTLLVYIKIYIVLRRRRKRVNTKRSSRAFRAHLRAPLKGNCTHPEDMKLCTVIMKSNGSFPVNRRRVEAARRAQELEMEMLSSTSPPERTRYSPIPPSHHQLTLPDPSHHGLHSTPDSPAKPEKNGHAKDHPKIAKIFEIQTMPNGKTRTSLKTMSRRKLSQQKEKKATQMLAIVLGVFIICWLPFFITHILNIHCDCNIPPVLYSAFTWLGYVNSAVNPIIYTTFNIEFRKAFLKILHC
In short: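 cAMP accumulation in DRD2-HEK293 cells measured by HTRF after 1 h detection; compounds added 10 min before NKH477 (200nM […]) forskolin-analogue stimulation, 30 min at room temperature, with Ro20-1724 present at 0.1 mM final.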

[18] = target: D(2) dopamine receptor (Homo sapiens) (UniProt P14416); test: Dopamine D2 receptor (DRD2) small molecule antagonists, cell-based qHTS assay (AID 1963595; active means well fitted inhibition curve with a large enough effect in the signal ratio in the repeat runs, with a control signal flat; the % refers to the signal ratio; further: potency means the concentration at half of the fitted maximal effect)
In short: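 DRD2-HEK293; 0.1 mM Ro20-1724; cpd 10 min RT; NKH477 200 nM + quinpirole 12 nM, 30 min RT; HTRF cAMP (cAMP-d2/anti-cAMP cryptate), 665/620 nm ratio after 1 h.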

[19] = target: 5-hydroxytryptamine receptor 2A (Homo sapiens) (UniProt P28223); test: 5-hydroxytryptamine receptor 2A (HTR2A) small molecule agonists, cell-based qHTS assay (AID 1963587); further: nearly all actives have a fitted effect of over 30% in size; further: potency means the concentration at half of the fitted maximal effect
Chain of 5-hydroxytryptamine receptor 2A (Homo sapiens) (P28223 whole entry, looked up): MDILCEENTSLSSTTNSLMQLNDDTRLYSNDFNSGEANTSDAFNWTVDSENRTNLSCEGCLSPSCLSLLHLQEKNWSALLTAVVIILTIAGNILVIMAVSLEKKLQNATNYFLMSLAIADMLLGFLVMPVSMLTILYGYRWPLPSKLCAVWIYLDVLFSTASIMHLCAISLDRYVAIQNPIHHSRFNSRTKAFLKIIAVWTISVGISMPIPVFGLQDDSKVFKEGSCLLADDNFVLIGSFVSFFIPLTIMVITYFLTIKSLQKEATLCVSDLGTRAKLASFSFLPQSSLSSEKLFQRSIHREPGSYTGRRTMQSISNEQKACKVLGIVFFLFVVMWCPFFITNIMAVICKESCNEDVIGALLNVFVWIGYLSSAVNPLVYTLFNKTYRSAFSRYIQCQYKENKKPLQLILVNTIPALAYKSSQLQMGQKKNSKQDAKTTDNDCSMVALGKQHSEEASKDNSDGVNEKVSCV
In short: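 Kinetic calcium-flux fluorescence (2 min, 1 sec intervals) after compound addition in agonist mode. HTR2A-CHO cells were cultured 18 h, then dye-loaded 1 h at 37 C.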

[20] = target: Beta-2 adrenergic receptor (Homo sapiens) (UniProt P07550); test: Adrenergic beta2 receptor (ADRB2) small molecule agonists, cell-based qHTS assay (AID 1963593); further: potency means the concentration at half of the fitted maximal effect;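 on activation: CHO cells stably overexpressing human ADRB2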
In short: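 CHO cells stably over-expressing ADRB2 were plated overnight at 37C, then dosed with compounds plus a stimulation mix containing 100uM IBMX and 25uM Ro-20-1724 for 0.5hr at room temperature. cAMP was measured by HTRF competition, 1hr.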

Measured: Potency

CC1(N)CCC(C(C)(C)N)CC1 (stereo not given)
not listed: [19] | [20]
inactive: all other assays above

CCOc1cc(OCC)c(C(=O)CCC(=O)O)cc1OCC
not listed: [14] | [15]
inactive: all other assays above

CN(C)CCN(C)CCN(C)C
not listed: [13] | [20]
inactive: all other assays above

CCOc1ccccc1O[C@H](c1ccccc1)[C@H]1CNCCO1
not listed: [12] | [16] | [17] | [18] | [19] | [20]
inactive: all other assays above

O=C(CO)[C@@H](O)[C@H](O)[C@H](O)CO
not listed: [16] | [18] | [19] | [20]
inactive: all other assays above

COc1ccc(OC(=O)N(CC(=O)O)Cc2ccc(OCCc3nc(-c4ccccc4)oc3C)cc2)cc1
not listed: [14] | [15] | [19] | [20]
inactive: all other assays above

O=C(O)c1cccc(C(=O)O)n1
not listed: [12] | [15] | [17] | [20]
inactive: all other assays above

C(=C/c1ccccc1)/c1ccccc1
not listed: [14] | [16] | [18]
inactive: all other assays above

CC[C@H](NC(C)C)[C@H](O)c1ccc(O)c2[nH]c(=O)ccc12
active: [3] 12 nM | [20] 1.7 nM | [18] 94.4 nM
not listed: [14] | [15] | [16]
inactive: all other assays above

CC(C)(C)C(=O)Oc1ccc(S(=O)(=O)Nc2ccccc2C(=O)NCC(=O)O)cc1
not listed: [13] | [19]
inactive: all other assays above

CCCCCC[C@@H](CCC)C(=O)O
not listed: [12]
inactive: all other assays above

CCCCCCCCCCCCCCCCCCO
not listed: [17] | [19]
inactive: all other assays above

C=CCCCCCCCCC=O
not listed: [14] | [15] | [16] | [20]
inactive: all other assays above

CN(C)CCc1c[nH]c2ccc(CS(=O)(=O)N3CCCC3)cc12
active: [19] 10700 nM
not listed: [12]
inactive: all other assays above
